A selection: hits, their analogues and other compounds. The true share with any hit is near 0.53%.
Vif-APOBEC3F blk – qHTS for Inhibitors of Vif-A3F Interactions: qHTS | AID 602313, 2012 | HeLa A3F-eYFP + Vif (tagged APOBEC3F with the HIV-1 protein that degrades it), YFP fluorescence increase | 0.2% of 390,000 active | Potency, µM (titrated, usually from 46.1 µM), for inactives: top-dose activity, negative = active; also: potency is read from the fitted curve at half-maximal effect; % of control where 0% means no effect; nearly all actives have a fitted effect of over 65% in size
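Fluorescence increase (Ex 488/Em 500-530) after overnight compound treatment at 37 deg C flags inhibition of Vif-driven A3F-eYFP loss in stable HeLa A3F-eYFP/Vif cells seeded overnight beforehand.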
Vif-APOBEC3G blk – qHTS for Inhibitors of Vif-A3G Interactions: qHTS | 0.076% of 410,000 active | DNA dC->dU-editing enzyme APOBEC-3G (Homo sapiens), Q9HC16 | Potency, µM (highest dose often 46.1 µM), for inactives: at the highest dose activity, negative = active, most hits filed as inhibitors | HeLa A3G-eYFP + Vif (tagged APOBEC3G with the HIV-1 protein that degrades it), YFP fluorescence, overnight; also: potency is read from the fitted curve at half-maximal effect; % is scaled to controls: 0 for no effect and ±100 for the full control effect; nearly all actives have a fitted effect of over 60% in size
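HeLa cells stably expressing Vif and C-terminally eYFP-tagged A3G, seeded overnight at 37 deg C, then exposed to compound by pintool overnight at 37 deg C. Rise in yellow fluorescence (Ex 488/Em 500-530, Acumen) marks blocked Vif-driven A3G degradation.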
PKM2 act – qHTS Assay for Activators of Human Muscle isoform 2 Pyruvate Kinase; 0.34% of 260,000 active; purified PKM2, Kinase-Glo ATP luminescence, activation; response scale: 0% is enzyme alone, no compound; Pyruvate kinase PKM (Homo sapiens), P14618; Potency, µM (top dose mostly 57.5 µM), for the others: at the highest dose activation, hits mostly activators; also: potency is read from the fitted curve at half-maximal effect; % is scaled to controls: 0 for no effect and ±100 for the full control effect; nearly all actives have a fitted effect of over 55% in size
Target sequence (P14618 whole entry, looked up, canonical isoform): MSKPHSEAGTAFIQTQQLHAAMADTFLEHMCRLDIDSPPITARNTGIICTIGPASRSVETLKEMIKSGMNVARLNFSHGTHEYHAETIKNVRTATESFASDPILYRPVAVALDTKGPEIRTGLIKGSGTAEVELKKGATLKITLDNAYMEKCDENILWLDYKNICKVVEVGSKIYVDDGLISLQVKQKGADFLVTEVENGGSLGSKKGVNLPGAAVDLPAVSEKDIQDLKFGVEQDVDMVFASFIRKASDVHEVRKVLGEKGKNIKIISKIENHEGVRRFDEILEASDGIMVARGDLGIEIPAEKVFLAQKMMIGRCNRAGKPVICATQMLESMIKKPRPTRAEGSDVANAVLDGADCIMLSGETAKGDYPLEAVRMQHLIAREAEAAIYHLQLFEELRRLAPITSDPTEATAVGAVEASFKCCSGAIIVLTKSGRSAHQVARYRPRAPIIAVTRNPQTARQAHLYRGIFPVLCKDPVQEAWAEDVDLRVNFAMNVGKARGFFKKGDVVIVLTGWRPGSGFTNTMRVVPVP
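Purified hPK-M2 (>95% pure) converted ADP (0.1 mM final) to ATP with 0.5 mM PEP in 50 mM imidazole pH7.2, KCl, MgCl2, Tween 20, BSA; 1 h at room temperature. ATP detected by Kinase-Glo luminescence.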
IL-2 act – qHTS of IL-2 Activators | IL-2 activation reporter assay, cell-based qHTS; stimulated with anti-CD3/CD4/CD28 beads; in transgenic mouse T cells | activation, % (series mostly up to about 46 µM) | 0.065% of 360,000 active | AID 652025, 2013; in the data active = activation above about 50%; inconclusive = mostly about 30% to 49%; also: 0% is about no effect
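Quantitative HTS in unstimulated transgenic mouse T cells, with memory T cells as non-tolerant control and PMA/ionomycin as tolerance-bypass control. Compound pretreatment lasted 60 minutes before 18 h bead stimulation; EGFP/DsRed fluorescence read.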
Starred values were filed as active, the others as inactive; [ ] = another dose, or the depositor's remark. Unless noted, calls follow the shape of the dose curve; as a rule, active = well fitted curve in the direction sought with a large enough effect; inconclusive = small, poorly fitted or top-dose-only effect, or another doubt; inactive = no such curve, though single readings can be large; an effect the other way counts as inactive or inconclusive.

Results for CN(C)C(CNC(=O)c1cnc(Cl)c(Cl)c1)c1ccccc1 (stereo unspecified) ?
Vif-APOBEC3F blk: 1%; Vif-APOBEC3G blk: -2%; IL-2 act: 1

How did Cc1ccc(S(=O)(=O)c2cnc(SCC(=O)Nc3cc(C)cc(C)c3)nc2N)cc1 do in these assays?
Vif-APOBEC3F blk: -4%; Vif-APOBEC3G blk: 4%

Results for COc1cc(OC)c(C2Nc3cccc4cccc(c34)N2)c(OC)c1 ?
Vif-APOBEC3F blk: 11µM*; Vif-APOBEC3G blk: -1%; IL-2 act: -3

How did N#Cc1c(N)n(CCNC(=O)c2ccccc2)c2nc3ccccc3nc12 do in these assays?
Vif-APOBEC3F blk: inconclusive; Vif-APOBEC3G blk: inconclusive; PKM2 act: 18µM*; IL-2 act: 1

How did CC(=O)Oc1ccccc1/C=C/c1nc2ccccc2c(=O)o1 do in these assays?
Vif-APOBEC3F blk: 3%; Vif-APOBEC3G blk: 0%; IL-2 act: 0

Results for COc1ccc(-c2noc(CCC(=O)Nc3cccnc3)n2)cc1 ?
Vif-APOBEC3F blk: 0%; Vif-APOBEC3G blk: 2%; IL-2 act: 0

What do the screens show for `CC(=O)Nc1ccccc1NS(=O)(=O)c1ccccc1[N+](=O)[O-]`?
Vif-APOBEC3F blk: 2%; Vif-APOBEC3G blk: 2%; PKM2 act: 40µM*; IL-2 act: 0

What do the screens show for `Cc1ccc(Cl)c2c(N=Nc3ccccc3)c(O)[nH]c12`?
Vif-APOBEC3F blk: 8.9µM*; Vif-APOBEC3G blk: -13%; PKM2 act: 0%[11.5 µM]; IL-2 act: 170*

What do the screens show for `CCc1ccc(NC(=O)CSc2nc3n[nH]c(C)c3c(=N)n2-c2cccc(OC)c2)cc1`?
Vif-APOBEC3F blk: 1%; Vif-APOBEC3G blk: 0%; PKM2 act: -7%; IL-2 act: -3

How did Cc1cccc(C(=O)NC(=S)N2CCc3ccccc3C2)c1 do in these assays?
Vif-APOBEC3F blk: 8.9µM*; Vif-APOBEC3G blk: 1%; PKM2 act: 2%; IL-2 act: 3

What do the screens show for `CCn1cc2nc(SCc3cccc(C(F)(F)F)c3)n(Cc3ccc(Cl)cc3)c(=O)c2n1`?
Vif-APOBEC3F blk: 6%; Vif-APOBEC3G blk: 3%

How did Cc1[nH]c2ccccc2c1/C=N/NC(=O)c1cccc([N+](=O)[O-])c1 do in these assays?
Vif-APOBEC3F blk: 3%; Vif-APOBEC3G blk: -4%; PKM2 act: 3%; IL-2 act: -1

How did COc1ccc(N(Cc2cccs2)C(=O)c2ccccc2C)cc1 do in these assays?
Vif-APOBEC3F blk: 1%; Vif-APOBEC3G blk: -15%

How did CCCn1[nH]cc(SC)c(=O)c1=O do in these assays?
Vif-APOBEC3F blk: -9%; Vif-APOBEC3G blk: -2%; PKM2 act: 1%; IL-2 act: 51*

Results for S=C(c1ccc(-c2ccc(Br)cc2)o1)N1CCOCC1 ?
Vif-APOBEC3F blk: -19%; Vif-APOBEC3G blk: 0%; PKM2 act: 13µM*; IL-2 act: -5

Results for Cc1cccc(NC(=O)/C=C/c2ccc([N+](=O)[O-])s2)c1 ?
Vif-APOBEC3F blk: 7.1µM*; Vif-APOBEC3G blk: inconclusive; PKM2 act: -2%; IL-2 act: -3

How did Cc1cc(NC(=O)CSc2ncn(-c3ccccc3)n2)no1 do in these assays?
Vif-APOBEC3F blk: -7%; Vif-APOBEC3G blk: -4%; PKM2 act: 25µM*; IL-2 act: 1

How did Cc1nn(C)c2c1c(-c1ccccc1)cc(=O)n2Cc1ccccc1Cl do in these assays?
Vif-APOBEC3F blk: -7%; Vif-APOBEC3G blk: -5%

Results for CCCCCNC(=O)C1CCC(Cn2c(=O)c3sccc3n(CC)c2=O)CC1 (stereo unspecified) ?
Vif-APOBEC3F blk: 2%; Vif-APOBEC3G blk: 0%

Results for O=C1/C(=C/c2cccnc2)SC(=S)N1Cc1ccco1 ?
Vif-APOBEC3F blk: -6%; Vif-APOBEC3G blk: inconclusive; IL-2 act: -4

How did Cn1ncc(N=Cc2c(O)ccc3ccccc23)c1C(=O)Nc1cccc(Cl)c1 do in these assays?
Vif-APOBEC3F blk: inconclusive; Vif-APOBEC3G blk: -18%; PKM2 act: -7%; IL-2 act: 247*

How did N#C/C(=C\Nc1ccc(Cl)cn1)S(=O)(=O)c1ccccn1 do in these assays?
Vif-APOBEC3F blk: 1%; Vif-APOBEC3G blk: 0%; PKM2 act: 10µM*; IL-2 act: 1

Results for CCOc1ccc(N(CC(=O)OC)S(=O)(=O)c2ccc3c(c2)n(C)c(=O)c(=O)n3C)cc1 ?
Vif-APOBEC3F blk: 5%; Vif-APOBEC3G blk: 2%; PKM2 act: 1%; IL-2 act: 1

Results for Cc1ccc(C)c(NC(=O)CN2C(=O)CCc3ccccc32)c1 ?
Vif-APOBEC3F blk: -2%; Vif-APOBEC3G blk: 8%

Results for CCCCNc1c(-c2ccc(SC(C)CC)cc2)nc2cnccn12 (stereo unspecified) ?
Vif-APOBEC3F blk: 10µM*; Vif-APOBEC3G blk: inconclusive; IL-2 act: -3

How did Cc1cc2nc(SCCOC(=O)Nc3cccc(Cl)c3)nc(C)c2cc1C do in these assays?
Vif-APOBEC3F blk: 25µM*; Vif-APOBEC3G blk: -3%; PKM2 act: -4%; IL-2 act: 2

What do the screens show for `CN(C)c1ccc2nc3c(=O)[nH]c(=O)nc-3n(CC(O)C(O)C(O)CO)c2c1` (stereo unspecified)?
Vif-APOBEC3F blk: 8.9µM*; Vif-APOBEC3G blk: 2%; IL-2 act: -4

Results for Cc1ccc(NS(=O)(=O)c2ccc3c(c2)oc(=O)n3C)cc1C ?
Vif-APOBEC3F blk: 9%; Vif-APOBEC3G blk: 0%; IL-2 act: -3

How did Cc1ccc(N2C(=O)[C@@H]3[C@H](C2=O)[C@H]2C=C(C(=O)c4ccccc4)C=CN2[C@@H]3C(=O)c2ccc(Cl)cc2)cc1 do in these assays?
Vif-APOBEC3F blk: 11µM*; Vif-APOBEC3G blk: -15%; PKM2 act: 0%; IL-2 act: -1

What do the screens show for `CCCN1C(=O)S/C(=C\c2ccc(N3CCOCC3)cc2C)C1=O`?
PKM2 act: -6%

Results for CC1=CC(C)(C)Nc2ccc(OC(=O)c3ccco3)cc21 ?
Vif-APOBEC3F blk: inconclusive; Vif-APOBEC3G blk: 11µM*; PKM2 act: 0%; IL-2 act: 16

How did Cc1cc(=O)oc2cc(NS(=O)(=O)c3ccccc3)ccc12 do in these assays?
Vif-APOBEC3F blk: 7%; Vif-APOBEC3G blk: -14%; PKM2 act: 16µM*; IL-2 act: -3

What do the screens show for `Cc1c(C(=O)NCc2ccc3c(c2)OCCO3)sc(=O)n1Cc1ccc2c(c1)OCO2`?
Vif-APOBEC3G blk: 1%; IL-2 act: 0

Bioassay records as filed in PubChem BioAssay.
